Assay outcomes deposited in PubChem BioAssay by The Scripps Research Institute Molecular Screening Center.
Compounds with a hit are over-represented: about 2.2% of the library has one in this group of screens.
HTR5A ag ctr: counter-screen for OPRM1-OPRD1 agonists: human HTR5A agonism; HTR5A agonist assay, luminescence, cell-based; AID 504692; activation, % at 9.3 µM; hit rate 0.61% among 340,000; in the data active means activation mostly above about 9.5%, no sharp cut-off; inactive means mostly below about 7.6%
OPRM1-OPRD1 inv: mu-delta opioid heterodimer inverse agonism | hit rate 0.21% among 340,000 | inhibition, % at 9.3 µM | cell-based MOR-DOR heterodimer luminescence | P35372+P41143; in the data active means inhibition above about 22%, passing the limit was not always enough
sPLA2-III inh: Blocks human group III sPLA2 activity. hit rate 0.56% among 370,000. QFRET BODIPY PC-A2 liposome hydrolysis, fluorescence. Q9NZ20. inhibition, % at 12.2 µM. AID 743126;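 active means inhibition above mean plus 3 SD of compounds lying within the high and low control bounds, cut at about 19% in these data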
Target sequence (Q9NZ20 whole entry, looked up): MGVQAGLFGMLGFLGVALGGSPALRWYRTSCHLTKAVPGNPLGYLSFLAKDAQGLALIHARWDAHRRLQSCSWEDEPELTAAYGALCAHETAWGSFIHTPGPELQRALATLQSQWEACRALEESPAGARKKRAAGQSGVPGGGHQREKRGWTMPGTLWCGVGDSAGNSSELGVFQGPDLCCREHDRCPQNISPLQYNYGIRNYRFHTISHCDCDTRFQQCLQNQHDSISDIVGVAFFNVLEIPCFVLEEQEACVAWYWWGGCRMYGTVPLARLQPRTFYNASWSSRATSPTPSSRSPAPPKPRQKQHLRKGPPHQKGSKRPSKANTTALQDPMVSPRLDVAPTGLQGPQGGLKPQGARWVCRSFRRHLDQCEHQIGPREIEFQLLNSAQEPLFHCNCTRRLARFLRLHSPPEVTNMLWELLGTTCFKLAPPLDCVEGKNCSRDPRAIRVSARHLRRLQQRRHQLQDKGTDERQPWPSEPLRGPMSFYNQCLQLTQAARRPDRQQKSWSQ
HTR2A ag: activates the mouse 5-HT2A serotonin receptor; activation, % at 7.6 µM; CHO-K1 mHTR2A beta-arrestin complementation, luminescence; percent of 30 µM serotonin response; hit rate 0.66% among 360,000; P35363;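 active means activation above a run cutoff, the mean activation of all tested compounds plus 3 SD, cut at about 14% in these data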
OPRM1-OPRD1 ag: OPRM1-OPRD1 heterodimerization agonism | hit rate 0.3% among 340,000 | cells, luminescence | activation, % at 9.3 µM | P35372+P41143; in the data active means activation above about 18%
HTR5A inv ctr: HTR5A inverse agonism, opioid heterodimer counter-screen | inhibition, % at 9.3 µM | hit rate 0.083% among 340,000 | AID 504634 | HTR5A cell line, luminescence; in the data active means inhibition mostly above about 23%, no sharp cut-off; inactive means mostly below about 18%
hGIII sPLA2 conf: human GIII-sPLA2 inhibition, confirmation | inhibition, % at 12.2 µM | hit rate 34% among 2,000 | AID 743280 | recombinant hGIII-sPLA2, BODIPY PC-A2 QFRET fluorescence | shares compounds with sPLA2-III inh;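 active means mean inhibition across triplicates above the hit cutoff set in the earlier primary screen, cut at about 19% in these data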
535nm interf: counter-screen for HGIII-sPLA2 inhibitors: 535nm fluorescence interference; inhibition, % at 12.2 µM; hit rate 8.5% among 2,000; BODIPY FL product fluorescence interference, QFRET; shares compounds with sPLA2-III inh;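 active means average inhibition above the solvent-only control mean plus 3 SD, cut at about 6% in these data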
535nm interf DR: 535nm optical interference dose response, HGIII-sPLA2 counter-screen | AID 743455 | 240 tested, under 10 active | shares compounds with sPLA2-III inh | BODIPY FL product fluorescence interference, cell-free | IC50, µM;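 active means IC50 at or below 10 µM; inactive means IC50 above 10 µM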
Hits are given with their value.

For Cc1nn(C)c(-c2n[nH]c(=S)n2-c2ccccc2)c1Cl the results were HTR5A ag ctr inactive, OPRM1-OPRD1 inv inactive, sPLA2-III inh 26, HTR2A ag inactive, OPRM1-OPRD1 ag inactive, HTR5A inv ctr inactive, hGIII sPLA2 conf 24 and 535nm interf inactive.
For CCC(C)Nc1nc(C)nc2c1nnn2Cc1ccccc1 (stereo not given) the results were sPLA2-III inh inactive.
Screening CC(C)(C)c1ccc(OCCCCCCN2CCNCC2)cc1 returned HTR5A ag ctr inactive, OPRM1-OPRD1 inv inactive, sPLA2-III inh 23, HTR2A ag inactive, OPRM1-OPRD1 ag inactive, HTR5A inv ctr inactive, hGIII sPLA2 conf inactive and 535nm interf inactive.
For CCCCNC(=O)C1CCCN1C(=O)Nc1ccc(Cl)cc1 (stereo not given) the results were sPLA2-III inh inactive.
CCOC(=O)C1(CCOc2ccccc2)CCN(Cc2cc(OC)c(O)c(OC)c2)CC1 was read as HTR5A ag ctr inactive, OPRM1-OPRD1 inv inactive, sPLA2-III inh inactive, HTR2A ag inactive, OPRM1-OPRD1 ag inactive and HTR5A inv ctr inactive.
`COCCn1cnc2c(c1=O)c1nc3ccccc3nc1n2/N=C/c1ccco1` gave HTR5A ag ctr inactive, OPRM1-OPRD1 inv inactive, sPLA2-III inh 19, HTR2A ag inactive, OPRM1-OPRD1 ag inactive, HTR5A inv ctr inactive, hGIII sPLA2 conf inactive and 535nm interf inactive.
`O=C(Nc1ccc(Cl)cc1C(=O)N1CCOCC1)c1ccco1` gave HTR5A ag ctr inactive, OPRM1-OPRD1 inv inactive, sPLA2-III inh 20, HTR2A ag inactive, OPRM1-OPRD1 ag inactive, HTR5A inv ctr inactive, hGIII sPLA2 conf inactive and 535nm interf inactive.
Screening Fc1cnc(N2CCN(c3ccccc3)CC2)nc1N1CCN(c2ccccc2)CC1 returned HTR5A ag ctr inactive, OPRM1-OPRD1 inv inactive, sPLA2-III inh 21, HTR2A ag inactive, OPRM1-OPRD1 ag inactive, HTR5A inv ctr inactive, hGIII sPLA2 conf inactive and 535nm interf inactive.
O=C(CCNC(=O)c1ccccc1Cl)Nc1ccc(Br)c(C(F)(F)F)c1 was read as HTR5A ag ctr inactive, OPRM1-OPRD1 inv inactive, sPLA2-III inh inactive, HTR2A ag inactive, OPRM1-OPRD1 ag inactive and HTR5A inv ctr inactive.
`C[C@H](CO)N1C[C@H](C)[C@@H](CN(C)S(=O)(=O)c2cn(C)cn2)Oc2ccc(NC(=O)C3CC3)cc2C1=O` gave HTR5A ag ctr inactive, OPRM1-OPRD1 inv inactive, sPLA2-III inh inactive, HTR2A ag inactive, OPRM1-OPRD1 ag inactive and HTR5A inv ctr inactive.
Screening O=C(CCc1ccccc1-c1ccccc1CCNC(=O)COCc1ccccc1)NCc1ccccc1 returned sPLA2-III inh inactive.
`CC1CCCN(S(=O)(=O)c2cccc(C(=O)NCCCN3CCCC3=O)c2)C1` (stereo not given) gave sPLA2-III inh 20, HTR2A ag inactive, hGIII sPLA2 conf inactive and 535nm interf inactive.
Screening COC(=O)[C@]12C[C@H](CC(=O)NCc3cccc(C(F)(F)F)c3)C(=O)N(Cc3ccc4c(c3)OCO4)C1=C[C@H](C(C)(C)C)O[C@@H]2C returned sPLA2-III inh inactive.
`COC(=O)[C@]12C[C@H](CC(=O)NCCCN3CCCC3=O)C(=O)N(Cc3ccco3)C1=C[C@H](C(C)C)O[C@@H]2C1CC1` gave sPLA2-III inh inactive.
`O=C(C(=O)N1CCC(CNS(=O)(=O)c2cccc(C(F)(F)F)c2)CC1)c1cc2ccccc2o1` gave sPLA2-III inh inactive.
O=C(CSc1nc2ccccc2s1)NNC(=S)Nc1ccc(Br)cc1 was read as HTR5A ag ctr inactive, OPRM1-OPRD1 inv inactive, sPLA2-III inh 23, HTR2A ag inactive, OPRM1-OPRD1 ag inactive, HTR5A inv ctr inactive, hGIII sPLA2 conf inactive and 535nm interf inactive.
For Cc1cc(C)c2nc(SCC(=O)NCCC3=CCCCC3)cc(C)c2c1 the results were HTR5A ag ctr inactive, OPRM1-OPRD1 inv inactive, sPLA2-III inh 21, HTR2A ag inactive, OPRM1-OPRD1 ag inactive, HTR5A inv ctr inactive, hGIII sPLA2 conf inactive and 535nm interf inactive.
COc1ccccc1CC(NC(C)=O)C(=O)N1CCN(C(=O)c2cccs2)CC1 (stereo not given) was read as HTR5A ag ctr inactive, OPRM1-OPRD1 inv inactive, sPLA2-III inh inactive, HTR2A ag inactive, OPRM1-OPRD1 ag inactive and HTR5A inv ctr inactive.
`S=c1[nH]c2ccccc2n2c(=S)[nH]nc12` gave HTR5A ag ctr inactive, OPRM1-OPRD1 inv inactive, sPLA2-III inh 21, HTR2A ag inactive, OPRM1-OPRD1 ag inactive, HTR5A inv ctr inactive, hGIII sPLA2 conf 26 and 535nm interf inactive.
COc1ccc(CN2CCc3c([nH]c4ccccc34)C2)cc1Br was read as HTR5A ag ctr inactive, OPRM1-OPRD1 inv inactive, sPLA2-III inh 27, HTR2A ag inactive, OPRM1-OPRD1 ag inactive, HTR5A inv ctr inactive, hGIII sPLA2 conf inactive and 535nm interf inactive.
Screening NNc1nc(-c2ccccc2)c2cc(Cl)ccc2n1 returned HTR5A ag ctr inactive, OPRM1-OPRD1 inv inactive, sPLA2-III inh 19, HTR2A ag inactive, OPRM1-OPRD1 ag inactive, HTR5A inv ctr inactive, hGIII sPLA2 conf 26 and 535nm interf inactive.
For CCOc1cccc(C2NC(=S)NC(C)=C2C(=O)Nc2ccccc2)c1 (stereo not given) the results were HTR5A ag ctr inactive, OPRM1-OPRD1 inv inactive, sPLA2-III inh 24, HTR2A ag inactive, OPRM1-OPRD1 ag inactive, HTR5A inv ctr inactive, hGIII sPLA2 conf inactive and 535nm interf inactive.
Screening COc1ccc(-c2cn3c(C)c(C(=O)Nc4ccncc4)sc3n2)cc1 returned HTR5A ag ctr inactive, OPRM1-OPRD1 inv inactive, sPLA2-III inh inactive, HTR2A ag inactive, OPRM1-OPRD1 ag inactive and HTR5A inv ctr inactive.
COc1ccc(-c2c(C)nc3c(-c4ccc(F)cc4)cnn3c2N)cc1 was read as HTR5A ag ctr inactive, OPRM1-OPRD1 inv inactive, sPLA2-III inh 19.3, HTR2A ag inactive, OPRM1-OPRD1 ag inactive, HTR5A inv ctr inactive, hGIII sPLA2 conf inactive and 535nm interf inactive.
`Cc1ccccc1Nc1c(-c2ccccn2)nc2ccccn12` gave HTR5A ag ctr inactive, OPRM1-OPRD1 inv inactive, sPLA2-III inh inactive, HTR2A ag inactive, OPRM1-OPRD1 ag inactive and HTR5A inv ctr inactive.
`C=CCN1C(=O)[C@@H](CC(=O)NCc2cccs2)[C@]2(C(=O)OC)CCCCC=C12` gave sPLA2-III inh inactive.
`CCOc1cc(N2CCOCC2)c(OCC)cc1NC(=O)c1ccc(OCc2c(C)noc2C)c(OC)c1` gave HTR5A ag ctr inactive, OPRM1-OPRD1 inv inactive, sPLA2-III inh 20, HTR2A ag inactive, OPRM1-OPRD1 ag inactive, HTR5A inv ctr inactive, hGIII sPLA2 conf inactive and 535nm interf inactive.
For CCOc1ccccc1C(=O)NN1CCOCC1 the results were HTR5A ag ctr inactive, OPRM1-OPRD1 inv inactive, sPLA2-III inh inactive, HTR2A ag inactive, OPRM1-OPRD1 ag inactive and HTR5A inv ctr inactive.
`NC(=O)C1(Nc2ccc(-c3ccc(Br)cc3)cc2)CCCC1` gave HTR5A ag ctr inactive, OPRM1-OPRD1 inv inactive, sPLA2-III inh 20, HTR2A ag inactive, OPRM1-OPRD1 ag inactive, HTR5A inv ctr inactive, hGIII sPLA2 conf inactive and 535nm interf inactive.
COc1ccc(-n2cc(COC(=O)NCCc3c[nH]c4ccccc34)nn2)cc1 was read as sPLA2-III inh inactive.
